About 7,900 targets were measured; listed, in parts, are those with a hit and a random draw of the rest. About 0.6% of all pairs of compound and target were hits. A number with no mark means an inactive call.
Tests used:
Experiment in all cases: log2 fold change, soluble protein after heating vs DMSO (PISA); higher = thermal stabilisation; K562 cells, 10 uM, 30 min; active = over 0.2 and 3.5 SD of the protein, either way, in both replicates (recomputed)
[1] = compound: CS(=O)(=O)c1ccc(-c2cnc(N)c(C(=O)Nc3ccccc3)n2)cc1
Outline: (§1)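 K562 cells at 2×10^6 cells/mL were exposed to 10 μM compound for 30 min, then aliquots were heated for 3 min across 48°C-58°C, pooled, and extracted in PBS containing 0.5% NP-40 at 4°C. The supernatant after 21,000xg for 90 min was taken as soluble protein and measured by TMTpro 16plex LC-MS/MS with channel sums equalised. Thermal stability is reported relative to control samples, with values from duplicates. Fold changes are given on a log2 scale.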

[2] = compound: C[C@@H](Oc1cc(-c2cnn(C3CCNCC3)c2)cnc1N)c1c(Cl)ccc(F)c1Cl [crizotinib]
Outline: as §1

[3] = compound: C[C@@H]1COCCN1C2=NC(=NC(=C2)C3(CC3)S(=O)(=O)C)C4=C5C=CNC5=CC=C4
Outline: as §1

[4] = compound: C[C@H](C1=CC=C(C=C1)C(=O)NC2=C3C=CNC3=NC=C2)N
Outline: as §1

[5] = compound: C[C@H](Nc1ncnc2nc[nH]c12)c1cc2cccc(Cl)c2c(=O)n1-c1ccccc1 [duvelisib]
Outline: as §1

[6] = compound: Cc1cc(Nc2cc(CN3CCOCC3)c3nc(C)c(Cc4ccc(Cl)cc4F)n3n2)n[nH]1 [gandotinib]
Outline: as §1

[7] = compound: Cc1cc(Nc2cc(N3CCN(C)CC3)nc(Sc3ccc(NC(=O)C4CC4)cc3)n2)n[nH]1 [tozasertib]
Outline: as §1

[8] = compound: Cc1cc(SCc2sc(-c3ccc(C(F)(F)F)cc3)nc2C)ccc1OCC(=O)O
Outline: as §1

[9] = compound: Cc1ccc(-n2nc(C(C)(C)C)cc2NC(=O)Nc2ccc(OCCN3CCOCC3)c3ccccc23)cc1 [doramapimod]
Outline: as §1

[10] = compound: Cc1ccc(C(=O)N(CCCN)[C@@H](c2nc3cc(Cl)ccc3c(=O)n2Cc2ccccc2)C(C)C)cc1 [ispinesib]
Outline: as §1

UniProt Q14145, sequence (Q14145 whole entry, looked up): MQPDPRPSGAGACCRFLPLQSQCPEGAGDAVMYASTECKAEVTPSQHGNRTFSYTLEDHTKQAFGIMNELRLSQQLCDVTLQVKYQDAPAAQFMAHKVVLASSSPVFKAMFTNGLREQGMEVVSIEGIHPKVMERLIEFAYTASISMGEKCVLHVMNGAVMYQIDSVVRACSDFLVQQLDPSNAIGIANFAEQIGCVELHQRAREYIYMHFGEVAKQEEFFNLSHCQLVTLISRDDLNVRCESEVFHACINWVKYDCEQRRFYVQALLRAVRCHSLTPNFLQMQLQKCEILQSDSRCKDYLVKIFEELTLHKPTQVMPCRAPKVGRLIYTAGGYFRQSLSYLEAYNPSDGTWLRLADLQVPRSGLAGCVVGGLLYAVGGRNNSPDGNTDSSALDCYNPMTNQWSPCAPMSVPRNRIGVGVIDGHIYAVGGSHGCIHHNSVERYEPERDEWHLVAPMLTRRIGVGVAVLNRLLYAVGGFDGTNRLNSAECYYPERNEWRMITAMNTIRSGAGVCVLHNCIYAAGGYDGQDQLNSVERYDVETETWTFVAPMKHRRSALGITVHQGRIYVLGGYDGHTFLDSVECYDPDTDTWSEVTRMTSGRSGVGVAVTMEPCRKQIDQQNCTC
UniProt Q12905, sequence (Q12905 whole entry, looked up): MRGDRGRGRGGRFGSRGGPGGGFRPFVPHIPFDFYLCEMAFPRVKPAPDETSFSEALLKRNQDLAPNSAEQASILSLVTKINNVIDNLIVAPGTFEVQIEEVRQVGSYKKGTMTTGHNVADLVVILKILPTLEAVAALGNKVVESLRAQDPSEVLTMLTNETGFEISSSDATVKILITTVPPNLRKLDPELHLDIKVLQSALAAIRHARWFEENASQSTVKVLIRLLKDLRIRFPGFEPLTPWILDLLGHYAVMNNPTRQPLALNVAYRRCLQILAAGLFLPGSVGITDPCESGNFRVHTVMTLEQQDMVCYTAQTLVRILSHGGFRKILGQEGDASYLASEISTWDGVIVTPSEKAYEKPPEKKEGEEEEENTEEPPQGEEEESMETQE
UniProt Q92551, sequence (Q92551 whole entry, looked up): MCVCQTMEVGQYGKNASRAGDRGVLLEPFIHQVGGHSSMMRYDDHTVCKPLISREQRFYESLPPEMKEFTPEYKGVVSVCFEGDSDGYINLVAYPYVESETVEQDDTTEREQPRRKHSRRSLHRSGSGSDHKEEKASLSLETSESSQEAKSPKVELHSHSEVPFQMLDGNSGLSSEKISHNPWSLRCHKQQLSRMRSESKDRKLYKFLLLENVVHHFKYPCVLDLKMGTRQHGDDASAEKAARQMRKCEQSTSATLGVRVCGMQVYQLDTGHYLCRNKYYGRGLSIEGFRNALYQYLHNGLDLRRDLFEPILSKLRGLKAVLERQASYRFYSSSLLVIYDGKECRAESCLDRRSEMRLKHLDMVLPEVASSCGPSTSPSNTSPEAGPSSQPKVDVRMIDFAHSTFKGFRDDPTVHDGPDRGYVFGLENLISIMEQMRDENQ
UniProt P07948, sequence (P07948 whole entry, looked up): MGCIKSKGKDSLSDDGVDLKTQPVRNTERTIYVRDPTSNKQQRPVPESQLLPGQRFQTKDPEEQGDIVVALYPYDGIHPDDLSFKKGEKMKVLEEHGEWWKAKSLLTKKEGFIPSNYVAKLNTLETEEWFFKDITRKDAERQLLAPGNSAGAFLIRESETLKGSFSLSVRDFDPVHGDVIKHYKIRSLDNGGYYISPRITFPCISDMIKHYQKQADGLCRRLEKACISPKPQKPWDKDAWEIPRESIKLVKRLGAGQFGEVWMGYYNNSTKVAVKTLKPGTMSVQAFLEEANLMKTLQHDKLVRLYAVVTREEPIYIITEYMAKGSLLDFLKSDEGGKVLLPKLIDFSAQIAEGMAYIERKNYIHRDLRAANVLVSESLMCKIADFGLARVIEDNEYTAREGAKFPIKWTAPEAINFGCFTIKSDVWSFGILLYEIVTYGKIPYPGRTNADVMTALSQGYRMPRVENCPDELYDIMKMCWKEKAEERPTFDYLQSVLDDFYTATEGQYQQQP
UniProt Q96G25, sequence (Q96G25 whole entry, looked up): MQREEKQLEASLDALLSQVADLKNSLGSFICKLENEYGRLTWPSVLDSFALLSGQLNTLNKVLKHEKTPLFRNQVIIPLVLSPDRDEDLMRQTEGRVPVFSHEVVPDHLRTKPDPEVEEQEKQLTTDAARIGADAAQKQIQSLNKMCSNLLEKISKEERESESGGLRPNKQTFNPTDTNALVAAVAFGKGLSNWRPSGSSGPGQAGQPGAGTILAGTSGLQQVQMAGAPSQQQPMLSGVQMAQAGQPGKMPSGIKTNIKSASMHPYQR
UniProt Q8NE86, sequence (Q8NE86 whole entry, looked up): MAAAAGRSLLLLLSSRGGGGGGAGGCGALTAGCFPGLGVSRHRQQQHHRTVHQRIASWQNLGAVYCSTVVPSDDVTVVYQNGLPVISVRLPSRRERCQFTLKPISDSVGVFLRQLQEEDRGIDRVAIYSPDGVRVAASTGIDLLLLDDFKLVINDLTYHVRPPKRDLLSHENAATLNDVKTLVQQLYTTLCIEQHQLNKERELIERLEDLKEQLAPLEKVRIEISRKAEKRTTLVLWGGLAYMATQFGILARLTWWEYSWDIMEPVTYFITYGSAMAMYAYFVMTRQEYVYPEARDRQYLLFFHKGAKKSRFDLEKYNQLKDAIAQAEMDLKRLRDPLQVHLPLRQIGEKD
UniProt Q9H0C8, sequence (Q9H0C8 whole entry, looked up): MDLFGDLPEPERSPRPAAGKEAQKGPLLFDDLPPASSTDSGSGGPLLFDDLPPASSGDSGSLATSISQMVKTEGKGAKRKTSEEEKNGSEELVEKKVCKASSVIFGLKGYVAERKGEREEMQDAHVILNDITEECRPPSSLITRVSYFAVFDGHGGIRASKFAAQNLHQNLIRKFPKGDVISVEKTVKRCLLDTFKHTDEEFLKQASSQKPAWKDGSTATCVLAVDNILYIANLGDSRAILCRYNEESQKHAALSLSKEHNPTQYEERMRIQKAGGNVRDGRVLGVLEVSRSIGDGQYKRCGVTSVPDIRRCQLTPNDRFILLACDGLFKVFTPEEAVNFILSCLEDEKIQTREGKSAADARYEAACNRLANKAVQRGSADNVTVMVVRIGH
UniProt O95819, sequence (O95819 whole entry, looked up): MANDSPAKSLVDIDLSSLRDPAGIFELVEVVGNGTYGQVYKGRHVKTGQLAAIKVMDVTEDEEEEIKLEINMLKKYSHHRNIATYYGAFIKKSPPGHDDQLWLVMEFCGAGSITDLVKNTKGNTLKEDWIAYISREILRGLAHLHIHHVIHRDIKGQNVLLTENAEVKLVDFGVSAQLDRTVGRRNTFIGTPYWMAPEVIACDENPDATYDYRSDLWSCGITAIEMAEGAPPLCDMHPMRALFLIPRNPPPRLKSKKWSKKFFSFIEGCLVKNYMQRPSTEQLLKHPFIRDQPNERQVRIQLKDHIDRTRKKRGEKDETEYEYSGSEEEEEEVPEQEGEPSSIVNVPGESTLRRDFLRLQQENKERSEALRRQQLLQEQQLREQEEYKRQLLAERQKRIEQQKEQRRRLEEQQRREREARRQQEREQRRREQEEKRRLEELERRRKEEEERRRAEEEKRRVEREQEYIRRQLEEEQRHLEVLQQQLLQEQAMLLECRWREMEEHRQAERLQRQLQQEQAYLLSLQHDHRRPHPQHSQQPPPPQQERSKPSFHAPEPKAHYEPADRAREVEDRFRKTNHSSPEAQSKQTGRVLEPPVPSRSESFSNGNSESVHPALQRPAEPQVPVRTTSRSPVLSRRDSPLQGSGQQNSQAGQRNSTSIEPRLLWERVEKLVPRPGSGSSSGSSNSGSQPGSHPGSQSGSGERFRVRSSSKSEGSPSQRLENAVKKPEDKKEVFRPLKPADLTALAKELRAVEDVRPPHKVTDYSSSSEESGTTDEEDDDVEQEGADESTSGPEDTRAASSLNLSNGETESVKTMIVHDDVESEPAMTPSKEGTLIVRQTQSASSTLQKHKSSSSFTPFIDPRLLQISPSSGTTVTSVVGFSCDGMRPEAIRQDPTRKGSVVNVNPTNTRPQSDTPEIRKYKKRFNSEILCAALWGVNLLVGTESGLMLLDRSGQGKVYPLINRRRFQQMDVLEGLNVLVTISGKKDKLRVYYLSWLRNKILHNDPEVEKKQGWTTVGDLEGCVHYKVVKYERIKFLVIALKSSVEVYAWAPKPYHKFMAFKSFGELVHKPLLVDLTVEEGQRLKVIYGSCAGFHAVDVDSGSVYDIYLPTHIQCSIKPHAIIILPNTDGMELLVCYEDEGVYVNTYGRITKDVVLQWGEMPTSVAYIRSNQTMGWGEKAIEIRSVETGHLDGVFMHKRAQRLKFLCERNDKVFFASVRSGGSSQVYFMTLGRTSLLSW
UniProt P52294, sequence (P52294 whole entry, looked up): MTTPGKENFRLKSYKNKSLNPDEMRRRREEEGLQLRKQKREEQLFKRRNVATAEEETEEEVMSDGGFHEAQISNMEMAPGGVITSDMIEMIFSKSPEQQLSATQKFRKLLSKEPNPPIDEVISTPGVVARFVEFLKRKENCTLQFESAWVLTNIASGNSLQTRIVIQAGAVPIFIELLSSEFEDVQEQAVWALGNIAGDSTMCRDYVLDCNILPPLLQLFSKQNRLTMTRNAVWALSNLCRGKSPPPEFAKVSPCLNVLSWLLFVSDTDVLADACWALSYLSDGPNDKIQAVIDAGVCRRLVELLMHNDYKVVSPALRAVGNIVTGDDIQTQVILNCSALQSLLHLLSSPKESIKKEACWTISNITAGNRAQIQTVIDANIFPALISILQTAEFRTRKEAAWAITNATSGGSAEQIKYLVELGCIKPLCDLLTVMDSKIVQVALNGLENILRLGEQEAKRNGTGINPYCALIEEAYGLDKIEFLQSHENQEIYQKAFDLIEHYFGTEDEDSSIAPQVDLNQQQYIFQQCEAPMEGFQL
UniProt Q15528, sequence (Q15528 whole entry, looked up): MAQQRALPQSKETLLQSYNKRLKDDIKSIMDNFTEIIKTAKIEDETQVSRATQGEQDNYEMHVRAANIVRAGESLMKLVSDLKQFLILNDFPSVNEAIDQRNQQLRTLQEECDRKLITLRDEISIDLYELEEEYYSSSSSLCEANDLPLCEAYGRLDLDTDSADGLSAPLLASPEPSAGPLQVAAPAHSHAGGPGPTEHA

Target | log2 fold change [1] | log2 fold change [2] | log2 fold change [3] | log2 fold change [4] | log2 fold change [5] | log2 fold change [6] | log2 fold change [7] | log2 fold change [8] | log2 fold change [9] | log2 fold change [10]
ILKAP (UniProt Q9H0C8) | 0.008 | 0.064 | 0.174 | -0.054 | 0.041 | -0.061 | 0 | 0.085 | -0.055 | 0.05
KIF13A (UniProt Q9H1H9) | 0.018 | 0.058 | 0.112 | 0.072 | 0.034 | -0.384 (active) | 0.065 | -0.009 | -0.011 | -0.003
KPNA1 (UniProt P52294) | -0.021 | -0.169 | -0.029 | 0.084 | 0.047 | 0.01 | 0.075 | -0.008 | 0.062 | -0.012
MCU (UniProt Q8NE86) | -0.013 | -0.159 | 0.015 | 0.001 | 0.061 | -0.172 | -0.012 | 0.054 | -0.013 | -0.1
MICOS13 (UniProt Q5XKP0) | 0.049 | -0.164 | 0.156 | -0.08 | 0.031 | -0.216 | -0.047 | -0.055 | -0.027 | -0.257 (active)
LPIN3 isoform 2 (UniProt Q9BQK8) | 0.016 | – | 0.125 | 0.011 | 0.002 | -0.059 | -0.065 | 0.015 | – | -0.037
IL10RB (UniProt Q08334) | 0.004 | 0.009 | -0.031 | – | 0.018 | -0.238 | -0.122 | 0.089 | -0.007 | –
LSR (UniProt M0QZL9) | -0.03 | – | 0.118 | – | – | – | – | – | – | –
INTS5 (UniProt Q6P9B9) | 0.029 | -0.013 | 0.058 | – | 0.047 | – | 0.076 | 0.008 | 0.006 | 0.025
LUM (UniProt P51884) | -0.011 | 0.352 | -0.146 | 0.217 | 0.021 | – | -0.182 | -0.135 | 0.168 | -0.007
MAPK14 isoform 2 (UniProt Q16539) | 0.087 | -0.062 | -0.018 | -0.013 | -0.072 | -0.022 | 0.031 | 0.017 | – | -0.038
IP6K1 (UniProt Q92551) | 0.129 | – | -0.072 | 0.295 | 0.065 | -0.145 | -0.027 | 0.23 | – | -0.437
MAPK12 (UniProt P53778) | -0.005 | – | 0.105 | -0.106 | -0.005 | 0.037 | 0.099 | 0.01 | – | -0.036
MED7 (UniProt O43513) | -0.03 | 0.11 | -0.031 | -0.081 | -0.046 | – | 0.004 | 0.049 | -0.199 | 0.017
KCNK5 (UniProt O95279) | 0.087 | -0.164 | 0.339 | -0.013 | 0.213 | -0.03 | – | 0.242 | -0.165 | –
KEAP1 (UniProt Q14145) | 0.011 | -0.077 | -0.095 | 0.111 | 0.008 | -0.176 | 0.077 | 0.049 | 0.089 | -0.102
METAP1D (UniProt Q6UB28) | -0.009 | -0.041 | 0.147 | -0.037 | 0.03 | – | -0.055 | 0.01 | -0.091 | -0.032
ILRUN (UniProt Q9H6K1) | -0.033 | 0.115 | 0.028 | -0.038 | 0.021 | – | -0.087 | 0.029 | 0.005 | 0.032

Target | log2 fold change [1] | log2 fold change [2] | log2 fold change [3] | log2 fold change [4] | log2 fold change [5] | log2 fold change [6] | log2 fold change [7] | log2 fold change [8] | log2 fold change [9] | log2 fold change [10]
ILF3 (UniProt Q12906) | -0.152 | -0.201 | -0.284 | – | – | – | – | – | 0.026 | –
KLHL18 (UniProt O94889) | 0.092 | – | 0.078 | -0.084 | 0.049 | -0.561 (active) | -0.108 | 0.02 | – | 0.028
MED8 isoform 2 (UniProt Q96G25) | 0.021 | 0.037 | -0.049 | -0.077 | 0.029 | – | – | -0.079 | -0.031 | 0.012
ILF2 (UniProt Q12905) | -0.168 | -0.164 | -0.153 | 0.206 | -0.126 | 0.07 | -0.024 | 0.022 | 0.063 | 0.038
ITM2B (UniProt Q9Y287) | 0.065 | -0.193 | -0.032 | 0.038 | -0.15 | – | 0.033 | -0.032 | 0.043 | 0.131
MASTL (UniProt Q96GX5) | -0.058 | 0.092 | 0.179 | 0.046 | -0.199 | – | – | -0.12 | -0.075 | 0.099
LYN isoform 2 (UniProt P07948) | -0.791 (active) | -0.211 | -0.281 | -0.294 | – | – | – | – | 0.159 | –
MARK2 (UniProt E9PC69) | 0.068 | -0.323 | -0.049 | 0.15 | -0.181 | – | -0.263 | 0.12 | 0.119 | -0.232
IMMP1L (UniProt Q96LU5) | 0.024 | 0.121 | 0.045 | -0.05 | 0.088 | – | -0.058 | 0.012 | 0.015 | -0.063
MAP4K4 isoform 3 (UniProt O95819) | -0.058 | – | 0.002 | -0.055 | 0.091 | 0.311 | -0.169 | 0.017 | -0.156 | -0.05
KLHDC4 (UniProt Q8TBB5) | 0.093 | 0.157 | -0.07 | 0.111 | -0.091 | 0.041 | 0.025 | 0.039 | 0.069 | 0
MCM10 (UniProt Q7L590) | -0.171 | -0.015 | -0.102 | – | – | 0.092 | 0.144 | – | -0.01 | –
KPNA4 (UniProt O00629) | 0.004 | -0.003 | 0.024 | -0.073 | 0.03 | -0.032 | -0.014 | 0.014 | -0.046 | 0.037
IL27RA (UniProt Q6UWB1) | -0.031 | 0.029 | 0.539 (active) | -0.121 | 0.244 | – | -0.039 | -0.109 | 0.211 | 0.043
MED22 (UniProt Q15528) | 0.013 | -0.082 | 0.027 | 0.027 | 0.158 | – | -0.036 | 0.049 | 0.027 | -0.098
LRFN1 (UniProt Q9P244) | 0.108 | -0.006 | -0.15 | -0.198 | 0.038 | – | -0.042 | 0.009 | -0.09 | 0.102
MAP3K20 isoform 2 (UniProt Q9NYL2) | 0.038 | -0.182 | 0.082 | – | – | – | -0.191 | – | 0.096 | –

From the supplement of paper PMC10849652
